Data on 15 compounds can be found in PubChem BioAssay AID2472 (National Center for Advancing Translational Sciences (NCATS), 2010).

Each structure is given as a SMILES string. “And” between values parts separate entries of the source, which are not always exact repeats. Equal values may be shown once. About 2,000 (0.69%) of roughly 290,000 compounds were called active. The sample holds actives, similar compounds and a random draw of the others, so the mix is not that of the screen. Cut-off read from the data, not from the text of the source: active = activity change below about -30%; inactive = the rest, inconclusive results apart. More than one record can exist for a structure, and the calls need not agree.
% is set by controls: 0 for no effect and ±100 for the full control effect.

The nature of the assay: qHTS Assay for Inhibitors of Fructose-1,6-bisphosphate Aldolase from Giardia Lamblia: Coupling assay counterscreen. As to conditions: coupling enzyme system counterscreen, AmpLite Red fluorescence; at 58.2 µM (top of the series). An excerpt: MLPCN Grant: MH085699-01 Assay Provider: Osnat Herzberg, University of Maryland NCGC Assay Overview: The objective of this project is to obtain compounds that inhibit Giardia lamblia growth. G. lamblia is a human pathogen which afflicts impoverished nations; it is the most common cause of outbreaks of diarrhea in the United States. During the course of our study of potential drug targets in Giardia, we have identified the Class II (Zn2+ functions in electrophilic catalysis) fructose-1,6-bisphosphate aldolase (FBPA) as an excellent candidate for drug targeting. FBPA is a key glycolytic pathway enzyme, essential for G. lamblia survival. The human FBPA belongs to the Class I aldolases, which have a different substrate binding site structure and a radically different catalytic mechanism (employing a lysine-Schiff base intermediate). Therefore, affinity-based or mechanism-based inhibitors of the Giardia FBPA are expected not to interfere with the catalytic function of the human FBPA. A glyceraldehyde-3-phosphate dehydrogenase/triose phosphate isomerase/NAD/arsenate coupled assay was adapted to the 1536-well HTP format for use in the primary screen. This was done by coupling it to a diaphorase/resazurin/resorufin reaction that can be monitored by fluorescence (excitation, 544 nm; emission, 590 nm). Compounds identified in this screen will be further evaluated by coupling the […]/triose phosphate isomerase/NADH assay to a phenazine methosulfate/tetranitroblue tetrazolium color reaction. False positives due to the dehydrogenases and diaphorase inhibition will be eliminated, and selectivity assay will triage inhibitors of mammalian triose phosphate isomerase and the Class I FBPA. G. lamblia FBPA inhibitors identified by the in vitro analyses will be examined for growth inhibition of Giardia trophozoites, and for cytotoxicity in human cells. This assay specifically addresses whether activity observed in the primary screen (AID 2451) is related to inhibition of the coupling assay used, as opposed to inhibition of aldolase. Actives in this assay are considered inconclusive for activity against aldolase.
NCGC Assay Protocol: Step,Parameter,Value,Description 1,Coupling enzyme reagent,2 uL,glyceraldehyde-3-phosphate 2,Compound,23 nL,3.68 nM-57.5 uM final concentration 3,Time,10 min,RT Incubation 4,Substrate/detection Reagent,2 uL,Substrate + enzyme coupling system + AmpLite Red kit 5,Time,20 min,RT Incubation 6,Detector,525 nm/598 nm (Fluorescence),ViewLux Fluorescence Read (Read 1) Notes: 1,Medium-binding black solid-bottom Kalypsys plates. FRD or Kalypsys dispenser. 2,Compound Library (10 mM ,1:5 dilution). Pin-transferred for a [final] range of 3.68 nM-57.5 uM. 3,RT incubation 4,FRD or Kalypsys dispenser, 2 uL of reaction mixture. Bottle kept at 4C and covered in foil to protect from light. 5,RT incubation 6,ViewLux Protocol 1194; Excitation filter wheel A (525/20 Pol; BODIPY TMR FP), Emission filter wheel B (598/25 S; BODIPY TMR FP S). Keywords: Fructose-bisphosphate aldolase, FBPA , Giardia lamblia , Giardia, HTS, Inhibitors
A general note: qHTS replaces the single test concentration by a dilution series.
As to `CCCCCCCCCCCCN=C(N)N`, the activity change, negative = inhibition was -0.411% (inactive).

As for `C[C@]12O[C@H](C[C@@]1(O)C(=O)O)n1c3ccccc3c3c4c(c5c6ccccc6n2c5c31)CNC4=O`, the activity change, negative = inhibition was 0.208% (inactive).

Turning to `CCOC(=O)c1c(N)n(Cc2ccccc2)c2nc3ccccc3nc12`, the activity change, negative = inhibition was -2.59% (inactive).

For `COc1cc(Cn2c(N)c(C(=O)NCc3ccco3)c3nc4ccccc4nc32)cc(OC)c1OC`, the activity change, negative = inhibition was -52% (active).

For `CO[C@H]1[C@@H](O)[C@@H](C)O[C@H](O[C@H]2[C@H](Oc3cccc4c(O)c5c(=O)oc6ccc(C)c7c(=O)oc(c34)c5c67)O[C@H](C)[C@H](O)[C@@H]2O)[C@@H]1O`, the activity change, negative = inhibition was -47.8% (active).

Regarding `CCOC(=O)C(O)(c1ccc(NC(=O)c2ccco2)c(OC)c1)C(F)(F)F` (stereo not given), the activity change, negative = inhibition was -4.29% (inactive).

Consider `C[C@@H]1C[C@H]2CC[C@H](O2)[C@H](C)C(=O)O[C@@H](C)C[C@@H]2CC[C@@H](O2)[C@@H](C)C(=O)O[C@H](C)C[C@H]2CC[C@H](O2)[C@H](C)C(=O)O[C@@H](C)C[C@@H]2CC[C@@H](O2)[C@@H](C)C(=O)O1`, for which the activity change, negative = inhibition is -0.707% (inactive).

In the case of `NCCc1c[nH]c2ccc(O)cc12`, the activity change, negative = inhibition is -9.84% (inactive) and -40.6% (active).

For `Cc1cccc2c(CCN)c[nH]c12`, the activity change, negative = inhibition is -2.64% (inactive).

Regarding `CN(C)C[C@H]1CCCC[C@]1(O)c1cccc(O)c1`, the activity change, negative = inhibition is 0.267% (inactive).

On to `C[C@H]1C/C=C/[C@@H]2[C@@H]3O[C@]3(C)[C@@H](C)[C@H]3[C@H](Cc4ccccc4)NC(=O)[C@]32OC(=O)O/C=C/[C@](C)(O)C1=O`, for which the activity change, negative = inhibition was 1.28% (inactive).

As for `Nc1ccc(-c2ccc(N)c(N)c2)cc1N`, the activity change, negative = inhibition was 3.84% (inactive).

As for `N#Cc1cc(Br)c(O)c(Br)c1`, the activity change, negative = inhibition was 2.57% (inactive).

In the case of `C/C(CCc1c[nH]c2ccccc12)=N\O`, the activity change, negative = inhibition was -2.5% (inactive).

Consider `CC(=O)[O][Sn]([c]1ccccc1)([c]1ccccc1)[c]1ccccc1`, for which the activity change, negative = inhibition was -1.83% (inactive).
